This note sets out measurements from PubChem BioAssay AID2551 (National Center for Advancing Translational Sciences (NCATS), 2010).

Several values for one entry are separate records, joined by “and”; a condition that tells them apart may be missing. Identical values can stand only once. Among all 310,000 compounds or so, about 17,000 (5.5%) were called active. About 11% were inconclusive and are not listed. Calls come from the whole dose curve; as a rule, active = well fitted inhibition curve with a large enough effect; inconclusive = small, poorly fitted or top-dose-only effect, or effect the other way; inactive = no such curve, though single readings can be large or run the other way. Only a selection was taken, and actives are over-represented in it overall. Some structures have more than one record in an assay (separate samples or runs), and their calls can disagree.
% is set by controls: 0 for no effect and ±100 for the full control effect; potency is the fitted concentration of half-maximal effect.

For the test, the target named is Nuclear receptor ROR-gamma (Mus musculus) (UniProt P51450). Put plainly: qHTS for inhibitors of ROR gamma transcriptional activity. Note: nearly all actives have a fitted effect of over 60% in size. The following applies: Drosophila S2 Gal4-RORgamma UAS-luciferase reporter, 20 h; series mostly up to 53.6 µM; activity change, negative = inhibition: at the top concentration. The procedure, abridged: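 Stably transfected Drosophila Schneider cells are the test system, with ROR gamma fused to Gal4 and luciferase under UAS control; luminescence is read after 20 hr of 700 uM copper sulfate induction at ambient temperature.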
Chain of Nuclear receptor ROR-gamma (Mus musculus) (P51450 whole entry, looked up, the tested form may be a part): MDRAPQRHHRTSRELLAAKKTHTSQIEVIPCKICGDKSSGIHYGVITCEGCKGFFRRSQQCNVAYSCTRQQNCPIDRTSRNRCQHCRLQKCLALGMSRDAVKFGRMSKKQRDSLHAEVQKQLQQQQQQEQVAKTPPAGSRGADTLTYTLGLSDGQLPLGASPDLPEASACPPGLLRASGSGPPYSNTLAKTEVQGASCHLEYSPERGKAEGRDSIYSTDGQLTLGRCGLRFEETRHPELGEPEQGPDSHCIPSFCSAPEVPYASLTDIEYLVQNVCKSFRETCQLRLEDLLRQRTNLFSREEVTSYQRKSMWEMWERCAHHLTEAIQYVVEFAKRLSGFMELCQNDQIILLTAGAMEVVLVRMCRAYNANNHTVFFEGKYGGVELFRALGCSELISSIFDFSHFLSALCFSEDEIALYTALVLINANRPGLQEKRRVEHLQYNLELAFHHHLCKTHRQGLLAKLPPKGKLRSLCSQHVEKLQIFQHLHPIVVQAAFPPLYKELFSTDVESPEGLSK
For orientation: qHTS replaces the single test concentration by a dilution series.
Regarding `Cc1cc(Cl)c2oc(C(=O)N(C)C(C)c3ccccn3)c(C)c2c1` (stereo unspecified), the “activity change, negative = inhibition” value was 12.6% (inactive). Still for that read-out and setting: the result for `CN(CCO)S(=O)(=O)c1ccc2c(c1)C(=O)c1cc(S(=O)(=O)N(C)CCO)ccc1-2` reads 0.564% (inactive).

As to `C/C(=N\NC(=O)Cc1ccc(F)cc1)c1ccc(F)cc1`, the “activity change, negative = inhibition” value was 41.3% (inactive). `Cc1cc(N2C(=O)C(O)=C(C(=O)c3ccc(C)o3)C2c2ccc(OCc3ccccc3)cc2)no1` (stereo unspecified): the “activity change, negative = inhibition” value is -4.37% (inactive). For the compound `O=C(c1ccccc1)c1ccc(C(=O)N2CCN(c3ccccc3)CC2)cc1`, the “activity change, negative = inhibition” value was -4.53% (inactive). Same read-out and setting: next, `COc1ccc(C(O)(C2CCCCC2)C(CN2CCCC2)c2ccccc2)cc1` (stereo unspecified): -4.22% (inactive). For `COc1cccc2cc(C(=O)NCc3ccc(C)cc3)c(=N)oc12`, the “activity change, negative = inhibition” value was -13.8% (inactive).

As for `Cc1ccccc1Nc1nnc(C)c(=O)[nH]1`, the “activity change, negative = inhibition” value was 12.9% (inactive). Consider `O=C(N=C1SC2CS(=O)(=O)CC2N1c1cc(Cl)ccc1Cl)C1CC1` (stereo unspecified), for which the “activity change, negative = inhibition” value was 0.391% (inactive). The same measure, in the same setting: next, `CC(C)c1ccc(C(=O)OC2CCOC2=O)cc1` (stereo unspecified): -21.9% (inactive).

With `CCOc1ccccc1NS(=O)(=O)c1c[nH]c(C(=O)OC)c1`, the “activity change, negative = inhibition” value was -1.36% (inactive). Still for that read-out and setting: the result for `COC(=O)NNC1=CC(=O)CC(C)(C)C1` reads -9.78% (inactive); that for `COc1ccc(CN2CCNC(=O)C2CC(=O)NCc2cn[nH]c2-c2ccccc2)c(F)c1` (stereo unspecified), 14.9% (inactive).

Consider `C=CCn1c(COc2cccc3cccnc23)nnc1SCC(=O)OC`, for which the “activity change, negative = inhibition” value was 4.22% (inactive). For the compound `CCOc1ccc(C)cc1S(=O)(=O)NC1CCCCCC1`, the “activity change, negative = inhibition” value is 1.67% (inactive).

For `O=C(CN1C(=O)c2cccnc2Oc2ccc(Cl)cc21)Nc1ccc(F)cc1`, the “activity change, negative = inhibition” value was 7.92% (inactive). The same measure, in the same setting: the result for `O=C(Nc1cccnc1Cl)c1cc(-c2ccccc2O)on1` reads 23.6% (inactive); that for `Cc1cc(Cl)ccc1OCCCC(=O)NCc1ccccn1`, 16.2% (inactive). Still for that read-out and setting: the result for `CC1CCC(NC(=O)CN(C)S(=O)(=O)c2ccc3c(c2)c(=O)n(C)c(=O)n3C)CC1` (stereo unspecified) reads -4.79% (inactive); that for `CC(C)(C)NC(=O)C(=O)NN=C1CCCCCCC1`, -6.76% (inactive). Same read-out and setting: the result for `O=C(NNC(=S)NCCCN1CCOCC1)c1ccncc1` reads 0.729% (inactive); that for `CCC(C)NCC(=O)Nc1ccc([N+](=O)[O-])cc1C(=O)Nc1ccccc1F` (stereo unspecified), -9.45% (inactive).

With `COc1ccc(-n2cc(-c3ccccc3)c3c(=S)nc[nH]c32)cc1`, the Potency was 0.501 µM (active).

Consider `O=C(NC1CCCC1)C1CCN(C(=O)Nc2cccc(Cl)c2)CC1`, for which the “activity change, negative = inhibition” value is -13.1% (inactive).

Take `Oc1ccccc1-c1cc(-c2ccc(Cl)cc2)n[nH]1`: the Potency is 7.08 µM (active).

Turning to `COc1ccc(N(CC(=O)NCc2ccc(F)cc2)C(=O)CCC(=O)Nc2nccs2)cc1`, the “activity change, negative = inhibition” value was -29.3% (inactive). Still for that read-out and setting: the result for `Cc1c(C)c2c(OCC(=O)NCCCO)cc3c(c2oc1=O)CCC(C)(C)O3` reads -1.32% (inactive). On the same count and under the same terms, the result for `Cc1cc(C)n(CC(=O)Nc2ccc([N+](=O)[O-])cc2)n1` reads 4.43% (inactive); that for `Cc1cccc([C@@H]2[C@@H]3C(=O)N(Cc4ccccc4)C(=O)[C@@H]3[C@]3(C)C(=O)N(c4ccc(Br)cc4)C(=O)N23)c1`, 21.2% (inactive). In the case of `S=c1nc2ccccc2c2nc(-c3cccnc3)[nH]n12`, the Potency was 0.447 µM (active). Regarding `CCn1c(=S)[nH]c2sc3c(c2c1=O)CCCCC3`, the Potency was 0.447 µM (active). The same measure, in the same setting: the result for `CCC(=O)Nc1nc2ccccc2n1Cc1ccccc1C` reads 2 µM (active).

Regarding `O=C(O)/C=C\C(=O)Nc1ccc(OCc2ccccc2)cc1`, the “activity change, negative = inhibition” value was 0.167% (inactive). Still for that read-out and setting: next, `CN1CCN(C(=O)c2cnn(-c3ccccc3)c2NC(=O)c2ccc([N+](=O)[O-])cc2)CC1`: -8.25% (inactive).

Take `CCOC(=O)C1=C(c2ccccc2)NC(=O)NC1c1cc(OCC)c(O)c([N+](=O)[O-])c1` (stereo unspecified): the “activity change, negative = inhibition” value is 35% (inactive). With `COc1cc(C2C(C(=O)c3ccco3)=C(O)C(=O)N2c2cc(C)on2)ccc1OCc1ccccc1` (stereo unspecified), the “activity change, negative = inhibition” value was 2.05% (inactive).

Turning to `O=C(COc1ccc(Cl)cc1)Nc1ccccc1CO`, the “activity change, negative = inhibition” value was 42.9% (inactive). Consider `CC1CCCN(CC(=O)Nc2cc(Cl)ccc2Oc2ccccc2)C1` (stereo unspecified), for which the “activity change, negative = inhibition” value was 4.22% (inactive). For the compound `Cc1cc2ccccc2n1CCC(=O)O`, the “activity change, negative = inhibition” value was -0.139% (inactive).

With `Cc1ccc(CN2CCNC(=O)C2CC(=O)NCc2csc(C(C)C)n2)cc1` (stereo unspecified), the “activity change, negative = inhibition” value is -11.2% (inactive).

With `CCCC(=O)NC(C)C(c1cccs1)N1CCN(c2ccccc2)CC1` (stereo unspecified), the “activity change, negative = inhibition” value was -2.37% (inactive). On the same count and under the same terms, next, `CN1CCN(Cc2c(C(=O)N3CCc4ccccc4C3)nc3ccc(Cl)cn23)CC1`: -0.791% (inactive). Consider `CCCc1ccc(-c2csc(NC(=O)Cc3cccs3)n2)cc1`, for which the Potency is 12.6 µM (active). Regarding `COc1ccc2c(CC(=O)N3CCc4cc(OC)c(OC)cc4C3)coc2c1`, the “activity change, negative = inhibition” value is 40.6% (inactive). With `CCOC(=O)c1sc(=NC(=O)c2ccc(Br)cc2)n(C)c1C`, the “activity change, negative = inhibition” value was -15.2% (inactive).

For the compound `COc1ccc(N(CC(=O)Nc2cc(OC)ccc2OC)S(=O)(=O)c2c(C)noc2C)cc1`, the “activity change, negative = inhibition” value was -1.57% (inactive).

Consider `CCN1C(=S)N[C@@H](CCc2ccccc2)[C@H](C(=O)OC)[C@H]1C`, for which the Potency entry was “inactive and 2.24 µM (active)”. For `CCOc1ccc(-c2n[nH]c(C)c2-c2ccccn2)c(O)c1`, the Potency is 17.8 µM (active). `CC(C)(C)c1ccc(/C=C/C(=O)NCCCn2ccnc2)cc1`: the “activity change, negative = inhibition” value was 9.01% (inactive). The same measure, in the same setting: the result for `O=C(NCCCn1ccnc1)/C(=C\c1ccccc1F)NC(=O)c1ccccc1` reads -8.54% (inactive); that for `Cc1nc(-c2ccccc2)sc1-c1nnc(C2CC2)o1`, -19.7% (inactive).
